Laboratory results published in PubChem BioAssay AID1159580 (chemical genetic matrix, 2015).
Out of some 5,500 compounds screened, about 2,000 (36%) were called active. Another 18% or so got no clear call; they are omitted. Cut-off read from the data, not from the text of the source: active = normalized growth mostly below about 0.91 (no sharp cut-off); inconclusive = no clear call, values can overlap the other calls; inactive = mostly above about 0.92. The list shows a part of the results.

Assay: chemical genetic growth profiling, strain panel (AID 1159580);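 note: tested at 20 µM; growth read once vehicle control cultures reached saturation at 30 °C; 1 = growth at the plate median or of vehicle wells; lower values mean less growth of the strain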
Settings: S. cerevisiae deletion strains, growth OD

Measured: normalized growth

COc1cc(O)c(C(=O)/C=C/c2ccccc2)c(OC)c1
inactive: locus YAL021C, strain ccr4, hits give low values 0.998 | locus YAL026C, strain drs2, hits give low values 0.945 | locus YAL030W, strain snc1, hits give low values 0.941 | locus YBL061C, strain skt5, hits give low values 0.928 | locus YBR021W, strain FUR4, hits give low values 0.895 | locus YBR171W, strain sec66, hits give low values 0.957 | locus YBR229C, strain ROT2, hits give low values 0.942 | locus YBR231C, strain swc5, hits give low values 0.917 | locus YCL029C, strain bik1, hits give low values 0.923 | locus YCL061C, strain MRC1, hits give low values 0.922 | locus YCL069W, strain vba3, hits give low values 0.946 | locus YCR088W, strain abp1, hits give low values 0.96 | locus YDL005C, strain med2, hits give low values 0.98 | locus YDL035C, strain GPR1, hits give low values 0.907 | locus YDL040C, strain nat1, hits give low values 0.937 | locus YDL101C, strain DUN1, hits give low values 0.916 | locus YDL185W, strain tfp1, hits give low values 0.945 | locus YDR001C, strain nth1, hits give low values 0.947 | locus YDR069C, strain doa4, hits give low values 0.963 | locus YDR159W, strain sac3, hits give low values 0.975 | locus YDR162C, strain NBP2, hits give low values 0.947 | locus YDR297W, strain sur2, hits give low values 0.947 | locus YDR334W, strain swr1, hits give low values 0.972 | locus YDR335W, strain msn5, hits give low values 0.949 | locus YDR388W, hits give low values 0.932 | locus YEL003W, strain gim4, hits give low values 0.914 | locus YEL037C, strain rad23, hits give low values 0.948 | locus YEL061C, strain CIN8 (second series), hits give low values 0.966 | locus YER016W, strain bim1, hits give low values 0.945 | locus YER111C, strain swi4, hits give low values 0.987 | locus YER167W, strain BCK2, hits give low values 0.95 | locus YFR010W, strain ubp6, hits give low values 0.944 | locus YGL078C, strain dbp3, hits give low values 0.943 | locus YGL167C, strain pmr1, hits give low values 0.921 | locus YGL173C, strain kem1, hits give low values 0.921 | locus YGL227W, strain vid30, hits give low values 0.968 | locus YHR013C, strain ard1, hits give low values 1.01 | locus YHR027C, strain rpn1, hits give low values 0.942 | locus YHR030C, strain SLT2, hits give low values 0.924 | locus YIL066C, strain RNR3, hits give low values 0.867 | locus YIL073C, strain SPO22, hits give low values 0.733 | locus YIL125W, strain kgd1, hits give low values 0.944 | locus YJL092W, strain hpr5, hits give low values 0.945 | locus YJL095W, strain BCK1 (second series), hits give low values 0.945 | locus YJL115W, strain asf1, hits give low values 0.979 | locus YJL134W, strain LCB3, hits give low values 0.953 | locus YJL154C, strain vps35, hits give low values 0.975
active: locus YAL013W, strain DEP1, hits give low values 0.897 | locus YBR009C, strain hhf1, hits give low values 0.846 | locus YBR023C, strain chs3, hits give low values 0.893 | locus YBR279W, strain paf1, hits give low values 0.894 | locus YCL011C, strain gbp2, hits give low values 0.867 | locus YCL016C, strain dcc1, hits give low values 0.861 | locus YDL074C, strain BRE1, hits give low values 0.682 | locus YDL134C, strain PPH21, hits give low values 0.807 | locus YDL192W, strain arf1, hits give low values 0.796 | locus YDR101C, strain arx1, hits give low values 0.857 | locus YDR137W, strain rgp1, hits give low values 0.717 | locus YDR195W, strain ref2 1.18 [resistant] | locus YDR318W, strain mcm21, hits give low values 0.816 | locus YDR392W, strain spt3, hits give low values 0.373 | locus YDR502C, strain sam2, hits give low values 0.819 | locus YER015W, strain faa2, hits give low values 0.89 | locus YER110C, hits give low values 0.863 | locus YER155C, strain BEM2 (second series), hits give low values 0.807 | locus YER155C, strain BEM2, hits give low values 0.625 | locus YGL086W, strain mad1, hits give low values 0.794 | locus YGL240W, strain doc1, hits give low values 0.819 | locus YGL248W, strain PDE1, hits give low values 0.8 | locus YGL253W, strain hxk2, hits give low values 0.85 | locus YGR135W, strain pre9, hits give low values 0.83 | locus YGR229C, strain SMI1, hits give low values 0.681 | locus YGR252W, strain gcn5, hits give low values 0.667 | locus YHR079C, strain IRE1 (second series), hits give low values 0.909 | locus YHR094C, strain hxt1, hits give low values 0.917 | locus YHR129C, strain ARP1, hits give low values 0.857 | locus YHR142W, strain chs7, hits give low values 0.791 | locus YHR200W, strain rpn10, hits give low values 0.891 | locus YIR030C, strain dcg1, hits give low values 0.898 | locus YJL095W, strain BCK1, hits give low values 0.574 | locus YJL129C, strain trk1, hits give low values 0.779 | locus YJL164C, strain tpk1, hits give low values 0.858 | locus YJL166W, strain qcr8, hits give low values 0.792
